Data from PubChem BioAssay (Tox21).
Results filed as inconclusive are left out. Active and inactive are the calls of the source. Unless noted, calls follow the shape of the dose curve; as a rule, active = well fitted curve in the direction sought with a large enough effect in the repeat runs; inconclusive = weak or mixed curves; inactive = no such curve, though single readings can be large; an effect the other way counts as inactive or inconclusive.

What was measured:
[1] = A CellTox Green Cytotoxicity Assay to monitor cytotoxicity in HepG2 cells - 8 hour (AID 1224890); also: nearly all actives have a fitted effect of over 45% in size
Summary of the method: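 Using 1536-well format, dye-containing HepG2 suspension was seeded, allowed 5 h at 37 C/5% CO2, dosed by pintool with compounds, positive and negative controls, and imaged for fluorescence across 40 h.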

[2] = qHTS assay to identify small molecule antagonists of the estrogen receptor alpha (ER-alpha) signaling pathway using the BG1 cell line in the presence of 0.1 nM 17-beta-estradiol - cell viability counter screen (AID 1259241); also: nearly all actives have a fitted effect of over 40% in size
Summary of the method: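 In this screen, hormone-deprived VM7Luc4E2 cells were seeded at 4,000 per well, dosed with compound and 0.1 nM estradiol final, and incubated 22 hr at 37C and 5% CO2; fluorogenic live-cell protease signal reported viability.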

[3] = qHTS assay to identify small molecule antagonists of the androgen receptor (AR) signaling pathway using the MDA cell line in the presence of 0.5 nM R1881 - cell viability counter screen (AID 1259242); also: nearly all actives have a fitted effect of over 45% in size
Summary of the method: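 Viability of MDA-kb2 cells was multiplexed with the luciferase AR readout; after 16 hr with compounds and R1881 at 0.5 nM final, CellTiter-Fluor fluorescence was recorded.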

[4] = molecular target: Estrogen receptor (Homo sapiens) (UniProt P03372); experiment: qHTS assay to identify small molecule antagonists of the estrogen receptor alpha (ER-alpha) signaling pathway using the BG1 cell line in the presence of 0.1 nM 17-beta-estradiol (AID 1259244); also: nearly all actives have a fitted effect of over 50% in size
Estrogen receptor (Homo sapiens), sequence (P03372 whole entry, looked up): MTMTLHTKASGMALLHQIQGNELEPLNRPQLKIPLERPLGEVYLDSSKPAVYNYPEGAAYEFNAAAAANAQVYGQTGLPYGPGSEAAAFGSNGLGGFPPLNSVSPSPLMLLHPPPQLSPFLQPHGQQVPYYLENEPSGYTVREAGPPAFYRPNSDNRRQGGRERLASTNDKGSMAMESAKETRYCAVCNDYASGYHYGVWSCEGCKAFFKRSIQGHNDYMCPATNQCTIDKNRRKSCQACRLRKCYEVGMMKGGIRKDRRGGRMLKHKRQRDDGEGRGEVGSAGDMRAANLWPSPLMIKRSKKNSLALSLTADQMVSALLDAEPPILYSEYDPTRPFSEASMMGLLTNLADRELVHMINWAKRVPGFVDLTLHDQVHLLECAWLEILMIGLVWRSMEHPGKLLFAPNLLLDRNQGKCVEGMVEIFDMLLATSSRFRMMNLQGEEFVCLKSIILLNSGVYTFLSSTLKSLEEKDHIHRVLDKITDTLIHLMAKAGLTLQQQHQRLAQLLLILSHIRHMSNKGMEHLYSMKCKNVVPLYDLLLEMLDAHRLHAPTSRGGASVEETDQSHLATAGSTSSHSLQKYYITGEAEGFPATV
Summary of the method: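 Estradiol at 0.1 nM (final) stimulates the endogenous ER-alpha of VM7Luc4E2 cells carrying an ERE-driven luciferase; compounds are co-incubated 22 h at 37C and luciferase output quantified by luminescence.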

[5] = qHTS assay to identify small molecule HDAC inhibitors (AID 1259364); also: potency is read from the fitted curve at half-maximal effect;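 also: wild-type HCT-116 cells with endogenous class I/II HDAC activity; nearly all actives have a fitted effect of over 45% in size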; as to activity change, negative = inhibition: top concentration of the series differs between compounds
Summary of the method: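 Read-out: luminescence of HDAC-Glo I/II reagent, 30 min RT, reflecting class I/II deacetylase activity in whole HCT-116 cells pre-exposed 2 h to DMSO-dissolved compounds.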

[6] = qHTS assay to identify small molecule HDAC inhibitors - cell viability counter screen (AID 1259365); also: series mostly up to about 92 µM; nearly all actives have a fitted effect of over 50% in size
Summary of the method: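 Measured quantity is CellTiter-Glo luminescence from wild-type HCT-116 cells after compound incubation of 2hr at 37C, 5% CO2; reagent developed 30min at room temperature.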

[7] = qHTS assay to identify small molecule agonists of the sonic hedgehog signaling (Shh) pathway - cell viability counter screen (AID 1259366); also: nearly all actives have a fitted effect of over 50% in size
Summary of the method: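 In quantitative high-throughput format, 3T3 Gli1-Luc cells were exposed to compounds for 24hr and multiplexed for viability using CellTiter-Fluor, incubated 1hr at 37C before the fluorescence read.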

[8] = qHTS assay to identify small molecule antagonists of the sonic hedgehog signaling (Shh) pathway - cell viability counter screen (AID 1259367); also: nearly all actives have a fitted effect of over 55% in size
Summary of the method: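 Using CellTiter-Fluor, viability of Gli1-Luc reporter 3T3 cells is read by fluorescence in the wells used for the Shh luciferase assay. Treatment lasts 23 hr with conditioned medium, then reagent 1 hr at 37C.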

[9] = qHTS assay to identify small molecule phospholipidosis (PLD) inducers (AID 1259344; active = well fitted curve in the direction sought with a large enough effect; an effect the other way counts as inactive or inconclusive)
Summary of the method: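 Fluorescent phospholipid staining (LipidTOX Red) measured by automated microscopy in fixed HepG2 cells after 24 h treatment; nuclei counterstained with Hoechst 33342; amiodarone as reference inducer.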
% is scaled to controls: 0 for no effect and ±100 for the full control effect.

CCCCC1CCC(=O)O1 (stereo unspecified)
inactive: Potency [1] | Potency [2] | outcome [3] | Potency [4] | Potency [5] | outcome [6] | Potency [7] | Potency [8]

CCOc1ccc2nc(N)sc2c1
active: Potency [5] 24.1 µM
inactive: Potency [1] | Potency [2] | outcome [3] | Potency [4] | outcome [6] | Potency [7] | Potency [8]

O=C1CCCCC1C1CCCCC1 (stereo unspecified)
inactive: Potency [1] | Potency [2] | outcome [3] | Potency [4] | Potency [5] | outcome [6] | Potency [7] | Potency [8]

COc1nc(C)nc(NC(=O)NS(=O)(=O)c2ccccc2OCCCl)n1
inactive: Potency [1] | Potency [2] | outcome [3] | Potency [4] | Potency [5] | outcome [6] | Potency [7] | Potency [8]

FC(F)(F)C(F)(F)C(F)(F)C(F)(F)C(F)(F)C(F)(F)C(F)(F)C(F)(F)Br
inactive: Potency [1] | Potency [2] | outcome [3] | Potency [4] | outcome [9] | Potency [5] | outcome [6] | Potency [7] | Potency [8]

N#Cc1ccc(C(c2ccc(C#N)cc2)n2cncn2)cc1
inactive: Potency [1] | Potency [2] | outcome [3] | Potency [4] | outcome [9] | Potency [5] | outcome [6] | Potency [7] | Potency [8]

CCN(CC)CCNC(=O)COc1ccc(Cl)cc1
inactive: Potency [1] | Potency [2] | outcome [3] | Potency [4] | outcome [9] | Potency [5] | outcome [6] | Potency [7] | Potency [8]

CC(=O)OC1C2(C)CCC(C2)C1(C)C (stereo unspecified)
inactive: Potency [1] | Potency [2] | outcome [3] | Potency [4] | Potency [5] | outcome [6] | Potency [7] | Potency [8]

O=C1CCN(c2ccccc2)N1
inactive: Potency [1] | Potency [2] | outcome [3] | Potency [4] | Potency [5] | outcome [6] | Potency [7] | Potency [8]

C[C@@H]1CN(c2c(F)c(N)c3c(=O)c(C(=O)O)cn(C4CC4)c3c2F)C[C@H](C)N1
inactive: cytotoxicity increase [1] 0.794% [at 15.8 µM] | activity change, negative = cytotoxicity [2] 1.55% [at 19 µM] | viability change, negative = cytotoxic [3] 0.0147% [at 19 µM] | activity change, negative = inhibition [4] -0.515% [at 19 µM] | outcome [9] | activity change, negative = inhibition [5] -1.07% [at 19 µM] | activity change, negative = cytotoxicity [6] 4.84% [at 19 µM] | viability change, negative = cytotoxic [7] 1.22% [at 19 µM] | viability change, negative = cytotoxic [8] 0.364% [at 19 µM]

C=CCc1cc(OC)c(O)c(C(=O)NCCO)c1
inactive: Potency [1] | Potency [2] | outcome [3] | outcome [9] | Potency [5] | outcome [6] | Potency [7] | Potency [8]

O=C1CCCCCCCCCCC(=O)OCCO1
inactive: Potency [1] | Potency [2] | outcome [3] | Potency [4] | Potency [5] | Potency [7] | Potency [8]

CC(C)C(=O)OCC(C)(C)C(O)C(C)C (stereo unspecified)
inactive: Potency [1] | Potency [2] | outcome [3] | Potency [4] | Potency [5] | Potency [7] | Potency [8]
